# Measurements: PubChem BioAssay (NCI)
# Values joined by “and” are separate entries in the source; they are usually repeats but may differ in a detail not shown here. Equal values may be shown once. The panel holds about 79,000 compounds, 15% with a hit somewhere; the sample as a whole holds those more often. Values without a mark were called inactive. Active and inactive are the calls of the source. Rule as the data show it: active = growth inhibition above about 70%; inactive = the rest.
# How the values were obtained:
# [1] = NCI Yeast Anticancer Drug Screen. Data for the rad50 strain (AID 155);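 also: 0% = growth of vehicle-only cultures of the same strain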; conditions: S. cerevisiae rad50 strain growth inhibition; at 50.0 µM; stronger effect = higher value
# How it was run: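 DNA repair mutant yeast, compound exposure, growth read-out; inhibition is taken relative to vehicle.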
# [2] = NCI Yeast Anticancer Drug Screen. Data for the mec2-1 strain (AID 157); conditions: S. cerevisiae mec2-1 strain, at 50.0 µM, stronger effect = higher value
# How it was run: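 Mutant yeast (mec2-1) grown with compound; growth inhibition relative to vehicle control reported.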
# [3] = NCI Yeast Anticancer Drug Screen. Data for the sgs1 mgt1 strain (AID 161);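 also: 0% = growth of cultures given vehicle only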; conditions: S. cerevisiae sgs1 mgt1 strain, at 50.0 µM, stronger effect = higher value
# How it was run: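 Growth of a repair-deficient yeast mutant was monitored after compound treatment and expressed as inhibition relative to vehicle-treated cultures.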
# [4] = NCI Yeast Anticancer Drug Screen. Data for the cln2 rad14 strain (AID 165);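 also: 0% = growth equal to vehicle treated cultures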; conditions: S. cerevisiae cln2 rad14 strain, at 50.0 µM, stronger effect = higher value
# How it was run: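 Readout is yeast growth inhibition versus vehicle-treated controls, using a strain with cln2 and rad14 alterations exposed to compound.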
# [5] = NCI Yeast Anticancer Drug Screen. Data for the bub3 strain (AID 167); conditions: S. cerevisiae bub3 mutant strain, at 50.0 µM, stronger effect = higher value
# How it was run: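 In this screen, a yeast mutant lacking normal mitotic checkpoint function is challenged with compound. Relative growth versus vehicle gives the inhibition value.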
# [6] = NCI Yeast Anticancer Drug Screen. Data for the mlh1 rad18 strain (AID 175); conditions: S. cerevisiae mlh1 rad18 strain growth inhibition; at 50.0 µM; stronger effect = higher value
# How it was run: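 Genetically defined yeast (DNA repair-deficient) exposed to compounds; growth inhibition determined relative to vehicle.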
Compound,growth inhibition [1],growth inhibition [2],growth inhibition [3],growth inhibition [4],growth inhibition [5],growth inhibition [6]
O=c1c2cc(Br)cc(Br)c2[nH]c(=S)n1-c1ccccc1,-2.45%,31.4%,21.5%,21.4%,27.6%,19.8%
C=CC(C)(C)C12CC3C(=O)N/C(=C\c4cnc[nH]4)C(=O)N3C1Nc1ccccc12 (stereo not drawn),-33.4%,-11%,8.15%,1.45%,-6.3%,-14.8%
O=S(=O)(O)O/N=C(\Cc1ccccc1)SC1OC(CO)C(O)C(O)C1O (stereo not drawn),-2.45%,-7.1%,-2.55%,-7%,-0.75%,-3.25%
O=NNc1nc2ccccc2[nH]1,6.5%,-0.65%,2.05%,-24.6%,-6.95%,8.85%
Cc1cc(N(CCCl)CCCl)ccc1CN1CCCN(Cc2ccc(N(CCCl)CCCl)cc2C)C1c1cc(O)cc(Br)c1,43%,24.5%,35.4%,-2.55%,9.3%,37.9%
COP1(=O)OCC(C)(C)CO1,16.4%,-2.05%,12.7%,13.9%,-1.55%,35.8%
CC1(C)[C@@H]2CC[C@@]1(C)CN(CCC[N+](C)(C)C)C2,15.4%,-11.8%,-30.6%,-5.55%,-19.4%,-2.35%
O=P(Cc1ccccc1)(Oc1ccccc1)Oc1ccccc1,89.8% (active),56.5%,82.2% (active),24.8%,40.1%,74.8% (active)
CC1=CC(=O)CC2(C)CCC(C(C)CC(=O)CC(C)C)CC12OO (stereo not drawn),89.4% (active) and 88.8% (active),92.3% (active) and 92% (active),91.6% (active) and 91.4% (active),91.8% (active) and 91.7% (active),89.4% (active),91.3% (active) and 89.5% (active)
O=C1CCN2CCCC1C2 (stereo not drawn),-18.9%,-21.3%,-18.8%,-4.15%,-16.6%,-43.8%
CCC1(C(C)C)C(=O)NC(=S)N(C)C1=O (stereo not drawn),29.6%,-5.45%,2.9%,2.85%,0.95%,12.8%
CC(=O)OC1OC(CS[As](C)CCO)C(OC(C)=O)C(OC(C)=O)C1OC(C)=O (stereo not drawn),12.8%,-16.9%,-15.3%,-8%,-0.85%,-9.55%
CO/C=C/c1ccc2c(c1)OCO2,34.6%,25.5%,16.7%,10.2%,12.7%,-10.8%
O=C(NC(Cc1ccccc1)C(=O)N(CCCl)CCCl)c1ccccc1 (stereo not drawn),-5.15%,-17.5%,16.7%,4.1%,-13.7%,23.4%
O=[N+]([O-])c1ccc(NC(c2ccccc2)P(=O)(Oc2ccccc2)Oc2ccccc2)cc1 (stereo not drawn),-1.75%,-6.4%,-43.1%,-6%,-2.05%,3.65%
O=C(Nc1ccc(S(=O)(=O)Nc2ccc(N=Nc3ccc(N=Nc4ccccc4)cc3)cc2)cc1)C(N1CC1)(N1CC1)N1CC1,30.4%,-9.5%,3.95%,9.05%,-3.8%,-7.35%
O=c1[nH]c2ccc([As](=O)(O)O)cc2[nH]1,-8.7%,-1.1%,-0.95%,-5.2%,13.7%,8.55%
CC(CC(C)(C)[N-]CC[O-])=NCCO.O=[N+]([O-])O.[Cu+2],10.7%,20.2%,-5.7%,-0.05%,26.2%,18.7%
CN1CNC2C(=O)CCC2c2ccccc21 (stereo not drawn),-12.2%,-39.8%,-21.3%,-7.4%,-28.9%,-9.1%

Compound,growth inhibition [1],growth inhibition [2],growth inhibition [3],growth inhibition [4],growth inhibition [5],growth inhibition [6]
O=C(O)c1ccccc1S,7.1% and 0.05%,-7.6% and -15.2%,9.95% and -8.35%,18.9% and -22.2%,-1.75% and 5.25%,2.75% and 11.5%
O=C(O)CC1OCC=C2CN3CCC45c6ccccc6NC4C1C2CC35 (stereo not drawn),-30.8% and 9.3%,-15.9% and -13.8%,-31.9%,19.6%,-57.6%,-15.2% and 18.8%
CC(=O)[O-].N.N.N.N.[Co+3].[O-][Cl+3]([O-])([O-])[O-].[OH3+],-2.35%,7.3%,-1.45%,16.1%,21.9%,2.7%
COC(=O)C(CC(=O)N[N+](=O)[O-])NC(=O)C(CSC(c1ccccc1)(c1ccccc1)c1ccccc1)NC(=O)OCc1ccccc1 (stereo not drawn),-3.4%,11.7%,-4.25%,-15.1%,-8.1%,29.3%
CC(C)CCCC(C)CO[P+](=O)OCC(C)CCCC(C)C (stereo not drawn),31.9%,7.4%,18.5%,20.4%,5.8%,1.25%
O=P(O)(O)SP(=O)(O)O.[Co],22.2%,6.9%,11.2%,-8.9%,-12.8%,14.2%
O=C1C2C(C(=O)N1c1ccc(O)cc1)C1(Cl)C(Cl)=C(Cl)C2(Cl)C1(Cl)Cl (stereo not drawn),-0.45%,-11.8%,1.9%,-0.1%,-19.6%,1%
O=NN(CCF)C(=O)NCCO,1.9%,-7.3%,7.75%,12.4%,1.75%,-32.2%
O=C(O)C1CCCC(C(=O)O)[N-]1.O=C(O)C1CCCC(C(=O)O)[N-]1.[Cr+2] (stereo not drawn),31%,-3.5%,15.8%,-14.5%,-2%,14.3%
CC1(C)N=C(c2ccccc2)C2(c3ccccc3)N1C2(C)C (stereo not drawn),-1.8%,11.3%,16.8%,-0.3%,5.6%,-18.1%
CCN1CC2(CO)CCC(OC)C34C5CC6C(OC)CC(O)(C5C6OC)C(O)(C(OC)C23)C14 (stereo not drawn),1.95%,-16.6%,2.7%,9%,-12.6%,6.75%
CC(=O)OC1=CCC2(C)C(CCC3C4CCC(OC(C)=O)C4(C)CCC32)C1=O (stereo not drawn),87.5% (active),79.4% (active),87.5% (active),72.3% (active),73.5% (active),85.3% (active)
COC1=CC23CCCN2CCc2cc4c(cc2C3C1O)OCO4 (stereo not drawn),-6.9% and 0.4% and -9.15%,-23.4% and -25.8% and -28.7%,16.3% and 17.1% and 15.6%,4% and 8.1% and 2.4%,-12.8% and -5.35% and -6.25%,-3.85% and -1.8% and -36%
CC12CC3OC(=O)C1COC14OC5(C2C1=O)C(O)(CCC1C4CC(O)C2(O)CC=CC(=O)C12C)C(=O)OC35C (stereo not drawn),5.85%,7.95%,8.3%,11.2%,-1.3%,-40.8%
COP(=O)(OC)C(N)CCSC (stereo not drawn),-25.1%,-65.7%,-61.8%,23.7%,17.1%,-2.1%
CC(=O)Nc1ccc(NN=O)cn1,40.9%,4.7%,-15.9%,-7.95%,-37.8%,12.2%
O=c1ccc(=O)[nH][nH]1,6.25% and 36.3% and -4.05%,10.2% and 23.1% and -12.5%,5.6% and 7.25% and -6.05%,3.85% and 27.6% and -7.1%,1.65% and 30% and 26.9%,10.8% and 16.1% and 6.25%
CN(C)C(=O)CCl,1.85%,6.15%,20.6%,9.9%,-5.55%,7.25%
O=c1[nH]c(O)c(N=Nc2ccc([N+](=O)[O-])cc2[N+](=O)[O-])c(=O)[nH]1,14.7%,15.4%,22.2%,14.7%,-11.7%,7.35%
